Measurements: PubChem BioAssay AID485344 (National Center for Advancing Translational Sciences (NCATS), 2010)
The whole screen tested about 340,000 compounds, of which about 6,900 (2%) were called active. Many of the other results were omitted from the sample, so actives are more common in it than they were. Values without a mark were called inactive. Rule as the data show it: active = inhibition above about 30%; inactive = below that, where a call was filed.

Each compound was assayed against D(2) dopamine receptor (Homo sapiens) (UniProt P14416) (assay: HTS Assay for Allosteric Antagonists of the Human D2 Dopamine Receptor: Primary Screen for Antagonists). Details: HEK293 TREx D2 cells, calcium flux, dopamine EC80; at 10 µM; hits give high values.
D(2) dopamine receptor (Homo sapiens), sequence (P14416 whole entry, looked up): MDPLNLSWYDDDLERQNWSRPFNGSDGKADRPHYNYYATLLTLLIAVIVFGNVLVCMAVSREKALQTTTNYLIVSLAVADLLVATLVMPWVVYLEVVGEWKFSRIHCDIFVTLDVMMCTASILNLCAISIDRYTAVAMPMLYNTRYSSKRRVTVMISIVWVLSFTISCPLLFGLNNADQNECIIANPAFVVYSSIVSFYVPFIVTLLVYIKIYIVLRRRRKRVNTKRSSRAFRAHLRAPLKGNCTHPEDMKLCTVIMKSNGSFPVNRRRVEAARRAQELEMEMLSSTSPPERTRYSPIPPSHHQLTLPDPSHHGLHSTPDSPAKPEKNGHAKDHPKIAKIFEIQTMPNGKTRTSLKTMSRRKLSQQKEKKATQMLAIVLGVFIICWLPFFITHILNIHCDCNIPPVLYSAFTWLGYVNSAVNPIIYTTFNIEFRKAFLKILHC
From the text: NIH Chemical Genomics Center [NCGC] NIH Molecular Libraries Probe Centers Network [MLPCN] MLPCN Grant: NS064831-01 Assay Submitter (PI): David Sibley Dopamine receptors (DARs) are involved in the etiology and/or therapy of a number of neuropsychiatric and endocrine disorders. For instance, all receptor-based antiparkinsonian drugs work via stimulating the D2 DAR subtype whereas all FDA-approved antipsychotic agents are antagonists of this receptor. […] There are three different types of allosteric modulators that we are seeking, two of which will stimulate or augment receptor signaling, allosteric agonists and potentiators, while the third, allosteric antagonists, will attenuate receptor signaling. The present primary screening assay measures compound antagonism after an EC80 addition of dopamine by tracking calcium flux in a […], inducible Hek293 Trex D2 cell line.
Freshly passaged cells are plated in 1536 well black, clear bottom plates at a density of 4000 cells/well in 3 ul of complete media containing 1x tetracycline inducer. After an overnight incubation at 30 C in 5% CO2, cells are loaded with 2 ul of the no wash Calcium Assay Kit (ABD Bioquest) and incubated at room temperature for 30 to 90 minutes. Agonist read: A 10 cycle (1 second/cycle) baseline measurement is taken and then the FDSS online 1536 pintool delivers 23 nl of compound library (as well as dopamine controls) to the plate. The plate is measured for kinetically at 1 cycle/sec for 180 seconds. Following the 180 second read, 1 ul of an EC80 (negative modulation assay) is delivered by an onboard pipette head. Measurements are taken kinetically for an additional 180 seconds.
Also: 0% is about no effect.

SMILES | inhibition
COc1ccccc1S(=O)(=O)NCc1ccc(C(=O)N(C)Cc2ccc(F)cc2)cc1 | -9.99%
COc1ccc(CNC(=O)COC(=O)c2c(C)nn(-c3ccccc3)c2C)cc1OC | 5.14%
CC1(C)NC(=O)N(CC(=O)N2CCN(S(=O)(=O)c3ccccc3F)CC2)C1=O | -6.83%
Cc1cc(=O)oc2c3c(cc(OCC(=O)N[C@H](C(=O)O)c4ccccc4)c12)OC(C)(C)CC3 | 3.15%
O=C(Cn1cc(-c2nnnn2-c2ccc(Cl)cc2)c(=O)c2ccccc21)c1ccccc1 | -5.55%
COc1ccc([C@H]2CC(=O)C=C(c3ccc(OC(F)(F)F)cc3)C2)cc1OC | 10.4%
CCOC(=O)N1CCN(Cc2nc3cc(NC(C)=O)ccc3n2C)CC1 | 31.3% (active)
CN(C)CCOCCOc1ccc(Cl)c2ccccc12 | -4.55%
COc1ccc(N(CC(=O)N/N=C/c2cccc3c2OCCO3)S(=O)(=O)c2ccc(NC(C)=O)cc2)cc1 | 44.5% (active)
COc1cccc(NC(=O)CN(C)CC(=O)c2c(N)n(Cc3ccccc3)c(=O)n(C)c2=O)c1 | -15.4%
CCS(=O)(=O)N1CCC(N2CCN(c3ccccc3)CC2)CC1 | 73.1% (active)
NS(=O)(=O)c1ccc(CNC(=O)c2cccc(S(=O)(=O)N3CCc4ccccc43)c2)cc1 | 41% (active)
NC(=O)c1ccc(NC(=O)COC(=O)c2ccc([N+](=O)[O-])cc2)cc1 | -23.5%
CCOC(=O)Nc1ccc(S(=O)(=O)N(C)C(C)C)cc1 | 2.07%
COc1ccccc1-c1nn(Cc2ccccc2)cc1C(=O)N1CCN(c2ncccn2)CC1 | -14.3%
CC1CCCCN1C(=O)CCS(=O)(=O)Cc1ccccc1 (stereo not given) | 3.72%
Cc1ccc(C)c(OCC(=O)N2CCN(C(=O)c3ccco3)CC2)c1 | -1.29%
O=C1/C(=C/c2ccc(F)cc2)SC(=S)N1CCCC(=O)N1CCCCC1CCO (stereo not given) | 31.6% (active)
O=[N+]([O-])c1ccc(N2CCN(CC(O)COc3ccccc3)CC2)cc1 (stereo not given) | -9.55%
COc1ccc(C(=O)Oc2ccc(-c3nnco3)cc2)cc1S(=O)(=O)N1CCOCC1 | 14.7%
CC1CCCCN1C(=S)NCc1ccccc1 (stereo not given) | 31.9% (active)
Cc1ccc(NC(=O)CCCNC(=O)c2ccc(Cl)cc2)cc1S(=O)(=O)N1CCCCC1 | 2.49%
CCOC(=O)C1(CCOC)CCN(Cc2ccc(C(=O)OC)cc2)CC1 | 5.1%

SMILES | inhibition
Cc1ccc(OCC(=O)N2CCN(S(=O)(=O)c3ccc(Cl)s3)CC2)cc1C | -12%
Cc1ccc(NC(=O)C(C)Sc2nnc(C3CC3)n2C2CC2)cc1S(=O)(=O)N1CCOCC1 (stereo not given) | 10%
Cc1cccc(C)c1NC(=O)COC(=O)c1c(C)nn(-c2ccccc2)c1C | 1.57%
O=C(CN1CCC(O)(c2ccccc2)CC1)Nc1ccc2c(c1)OCCO2 | 94.9% (active)
Cc1c(/C=N\NC(=O)c2cc3ccccc3o2)c2ccccc2n1C | 33.1% (active)
CC(OC(=O)/C=C/c1ccccc1)C(=O)NC1CCCCC1C (stereo not given) | -2.14%
CC(=O)c1cccc(NC(=O)c2cc(C)nn2-c2ccccc2)c1 | -7.81%
COc1ccccc1C(=O)COC(=O)CSCC(=O)Nc1cc(C)on1 | 14.3%
Cc1cc(NC(=O)Nc2ccccc2)n(-c2ccccc2)n1 | 31.4% (active)
O=C(CN1CCN(c2ccc(Cl)cc2)CC1)c1ccccc1 | 22.1%
COc1ccccc1CNS(=O)(=O)c1cc2c3c(c1)CCC(=O)N3CCC2 | -11.8%
CCN(CC(=O)Nc1ccc(OC)cc1)C(=O)c1ccc(=O)n(Cc2ccccc2)n1 | 7.28%
O=C(NC1CCN(Cc2ccccc2)CC1)c1ccccc1F | 21.8%
COc1cc(C(c2c(NC(=O)c3ccco3)sc(C)c2C)N2CCOCC2)cc(OC)c1OC (stereo not given) | -0.625%
CCOC(=O)Cc1csc(SCC(=O)Nc2ccc(C)cc2F)n1 | 0.767%
COc1ccc2oc(C(=O)OCC(=O)N(CC(C)C)c3c(N)n(Cc4ccccc4)c(=O)[nH]c3=O)c(C)c2c1 | -27.2%
COCCN1C(=O)c2oc3c(C)cc(C)cc3c(=O)c2C1c1cccc(O)c1 (stereo not given) | 8.13%
Nn1c(SCC(=O)NC2CCCC2)nnc1-c1ccccc1F | -13.5%
CC1CN(C2CCN(C(=O)COc3ccccc3)CC2)CC(C)O1 (stereo not given) | -12.1%
CC(C)(C)C(=O)COC(=O)c1cc(S(=O)(=O)N2CCCCC2)ccc1N1CCOCC1 | 1.2%
CC1(C(=O)OCC(=O)Nc2ncc(Cl)cc2Cl)CC1(Cl)Cl (stereo not given) | 11.7%
COc1ccc(N2CCN(Cc3ccc(Br)s3)CC2)cc1 | -12.7%
